The text below walks through data of PubChem BioAssay (EPA / NIEHS).

Active and inactive are the calls of the source. The calls were made as follows: active = hit-call score of the fitted dose curve at least 0.9, where 1 is the maximum; inactive = score below 0.9.

Read-out in assay [1]: Interleukin 2 (IL2), IL2 (gene 3558)
As to the kind of experiment: BSK_BT_xIL2: BioMAP Diversity Plus: BT Assay for Interleukin 2 (IL2) Biomarker Activity (AID 2284245). Particulars: primary human B cells with PBMC. A digest of the protocol:
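B cell + PBMC co-culture (human primary), compound added, 24 h incubation; secreted IL-2 measured multiplexed on Luminex xMAP; gain-of-signal fit vs DMSO.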

Read-out in assay [2]: Basic fibroblast growth factor (bFGF), FGF2 (gene 2247)
The experiment in a line: BSK_MyoF_bFGF: BioMAP Diversity Plus: MyoF Assay for Basic fibroblast growth factor (bFGF) Biomarker Activity (AID 2284246). Particulars: primary human lung fibroblasts. In a few lines: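 ELISA-measured bFGF level serves as the read-out, taken 24 h after chemical dosing of human lung fibroblasts. Values represent signal gain over the DMSO negative control.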

Read-out in assay [3]: Collagen IV, COL4A1 (gene 1282)
As to the kind of experiment: BSK_MyoF_CollagenIV: BioMAP Diversity Plus: MyoF Assay for Collagen IV Biomarker Activity (AID 2284247). As to conditions: primary human lung fibroblasts. In a few lines:
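Steps: dose human lung fibroblasts; culture 24 h; quantify Collagen IV by ELISA; fit increase versus DMSO control. Parallel SRB total-protein staining (0.1% SRB after 10% TCA fixation, 560 nm) tracks overt cytotoxicity.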

Read-out in assay [4]: Plasminogen activator inhibitor-1 (PAI1), SERPINE1 (gene 5054)
As to the kind of experiment: BSK_MyoF_PAI1: BioMAP Diversity Plus: MyoF Assay for Plasminogen activator inhibitor-1 (PAI1) Biomarker Activity (AID 2284256).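 As to outcome: PAI-1 read 24 h after compound addition.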 Particulars: primary human lung fibroblasts. A digest of the protocol: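 Primary human lung fibroblasts treated with chemical for 24 h; PAI-1 levels quantified by ELISA relative to DMSO. Cytotoxicity was assessed in parallel cultures by SRB total-protein staining (0.1% SRB after 10% TCA fixation, 560 nm).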

Read-out in assay [5]: Interleukin-8 (IL8), CXCL8 (gene 3576)
The experiment in a line: BSK_MyoF_IL8: BioMAP Diversity Plus: MyoF Assay for Interleukin-8 (IL8) Biomarker Activity (AID 2284261). As to conditions: primary human lung fibroblasts. In a few lines: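 Human lung fibroblast (MyoF system) cultures dosed for 24 h, then IL-8 measured by ELISA. Response taken relative to DMSO; parallel SRB total-protein staining for cytotoxicity.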

Read-out in a further assay: Decorin, DCN (gene 1634)
As to the kind of experiment: BSK_MyoF_Decorin: BioMAP Diversity Plus: MyoF Assay for Decorin Biomarker Activity (AID 2284265). As to conditions: primary human lung fibroblasts. In a few lines:
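Human lung fibroblast cultures were dosed for 24 h, and decorin was then measured by ELISA. Parallel cultures were stained with sulforhodamine B for total protein as a cytotoxicity check. Gain of signal was fitted relative to DMSO.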

A short description of assay [6]: BSK_MyoF_SRB: Viability Assessment in the BioMAP Diversity Plus: MyoF Assay (AID 2284267).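 Also: total protein by SRB absorbance in parallel cultures as cytotoxicity measure.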 As to conditions: primary human lung fibroblasts. In a few lines: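 Read-out is SRB absorbance at 560 nm, reflecting total protein in parallel lung fibroblast cultures harvested 24 h after compound addition. Cells were TCA-fixed (10%) and stained with 0.1% SRB; activity is referenced to DMSO.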

Read-out in assay [7]: Matrix Metallopeptidase 1 (MMP1), MMP1 (gene 4312)
The experiment in a line: BSK_MyoF_MMP1: BioMAP Diversity Plus: MyoF Assay for Matrix Metallopeptidase 1 (MMP1) Biomarker Activity (AID 2284268). As to conditions: primary human lung fibroblasts. In a few lines:
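Human lung fibroblast primary cells; MMP1 measured by ELISA 24 h after dosing, fitted in the positive direction relative to DMSO. Parallel SRB staining (0.1%, after 10% TCA fixation, 560 nm) assesses overt cytotoxicity.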

Read-out in assay [8]: Monokine induced gamma interferon (MIG), CXCL9 (gene 4283)
The experiment in a line: BSK_KF3CT_MIG: BioMAP Diversity Plus: KF3CT Assay for Monokine induced gamma interferon (MIG) Biomarker Activity (AID 2284248). As to conditions: primary human keratinocytes with fibroblasts. In a few lines: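 Human keratinocyte–foreskin fibroblast co-culture; MIG measured by ELISA 24 h after chemical dosing, fitted upward versus DMSO. Cytotoxicity was assessed in parallel cultures by SRB total-protein staining read at 560 nm.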

Read-out in assay [9]: Vascular cell adhesion molecule 1 (VCAM1), VCAM1 (gene 7412)
The experiment in a line: BSK_BF4T_VCAM1: BioMAP Diversity Plus: BF4T Assay for Vascular cell adhesion molecule 1 (VCAM1) Biomarker Activity (AID 2284249). As to conditions: primary human bronchial epithelial cells with fibroblasts. In a few lines:
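Human bronchial epithelial cell and dermal fibroblast co-culture exposed 24 h. VCAM-1 measured by ELISA; parallel SRB total-protein staining for cytotoxicity. Fitted in positive direction relative to DMSO.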

Read-out in assay [10]: Collagen I, COL1A1 (gene 1277)
As to the kind of experiment: BSK_hDFCGF_CollagenI: BioMAP Diversity Plus: hDFCGF Assay for Collagen I Biomarker Activity (AID 2284250). Particulars: primary human foreskin fibroblasts. In a few lines: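 Human skin primary fibroblasts dosed with test chemical, harvested at 24 h, Collagen I quantified by ELISA; parallel SRB staining (0.1% SRB after 10% TCA fixation, 560 nm) tracked cytotoxicity.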

Read-out in assay [11]: Interferon-inducible T-cell alpha chemoattractant (ITAC), CXCL11 (gene 6373)
As to the kind of experiment: BSK_hDFCGF_ITAC: BioMAP Diversity Plus: hDFCGF Assay for Interferon-inducible T-cell alpha chemoattractant (ITAC) Biomarker Activity (AID 2284251). As to conditions: primary human foreskin fibroblasts. In a few lines: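 ELISA readout of I-TAC after 24 h chemical exposure; human dermal foreskin fibroblast primary cells. Positive-direction fitting vs DMSO baseline. Parallel SRB total-protein staining (0.1% SRB after 10% TCA fixation, 560 nm) flags cytotoxicity.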

Read-out in assay [12]: Plasminogen activator inhibitor-1 (PAI1), SERPINE1 (gene 5054)
As to the kind of experiment: BSK_KF3CT_PAI1: BioMAP Diversity Plus: KF3CT Assay for Plasminogen activator inhibitor-1 (PAI1) Biomarker Activity (AID 2284252). As to conditions: primary human keratinocytes with fibroblasts. In a few lines: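 ELISA read-out of PAI-1 taken 24 h after chemical treatment of a human skin primary co-culture of keratinocytes and foreskin fibroblasts. Increases over DMSO-treated wells defined activity.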

Read-out in assay [13]: Interleukin-8 (IL8), CXCL8 (gene 3576)
The experiment in a line: BSK_KF3CT_IL8: BioMAP Diversity Plus: KF3CT Assay for Interleukin-8 (IL8) Biomarker Activity (AID 2284254). As to conditions: primary human keratinocytes with fibroblasts. In a few lines:
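Human keratinocyte/foreskin fibroblast co-culture dosed 24 h; IL-8 measured by ELISA relative to DMSO. Parallel cultures stained with SRB for total protein to flag cytotoxicity.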

Read-out in assay [14]: Macrophage Inflammatory Protein-1 Alpha (MIP1a), CCL3 (gene 6348)
As to the kind of experiment: BSK_IMphg_MIP1a: BioMAP Diversity Plus: IMphg Assay for Macrophage Inflammatory Protein-1 Alpha (MIP1a) Biomarker Activity (AID 2284255). As to conditions: primary human endothelial cells with macrophages. In a few lines:
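Co-culture of human venular endothelial cells and macrophages exposed to compounds for 24 h; MIP-1a measured by ELISA relative to DMSO. Cytotoxicity assessed in parallel cultures by sulforhodamine B total-protein staining at 560 nm.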

Read-out in the next assay: CD69, CD69 (gene 969)
The experiment in a line: BSK_IMphg_CD69: BioMAP Diversity Plus: IMphg Assay for CD69 Biomarker Activity (AID 2284257). Particulars: primary human endothelial cells with macrophages. In a few lines: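 Human venular endothelial cells co-cultured with macrophages; CD69 quantified by ELISA 24 h after compound addition. Activity fitted in the positive direction relative to DMSO baseline; cytotoxicity tracked in parallel cultures via SRB total-protein staining.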

Read-out in assay [15]: Eotaxin 3, CCL26 (gene 10344)
As to the kind of experiment: BSK_BF4T_Eotaxin3: BioMAP Diversity Plus: BF4T Assay for Eotaxin 3 Biomarker Activity (AID 2284258). As to conditions: primary human bronchial epithelial cells with fibroblasts. A digest of the protocol:
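Co-culture of human bronchial epithelial cells and dermal fibroblasts, exposed to chemicals for 24 h versus DMSO. Eotaxin-3 quantified by ELISA; cytotoxicity checked in parallel cultures by sulforhodamine B total-protein staining.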

Read-out in assay [16]: Monocyte Chemoattractant Protein-1 (MCP1), CCL2 (gene 6347)
The experiment in a line: BSK_BF4T_MCP1: BioMAP Diversity Plus: BF4T Assay for Monocyte Chemoattractant Protein-1 (MCP1) Biomarker Activity (AID 2284259). Particulars: primary human bronchial epithelial cells with fibroblasts. In a few lines: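 Co-culture of bronchial epithelial cells and dermal fibroblasts dosed with chemical; MCP-1 measured by ELISA 24 h later. Activity fitted in positive direction versus DMSO; cytotoxicity checked by SRB staining in parallel cultures.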

Read-out in another assay: CD90, THY1 (gene 7070)
As to the kind of experiment: BSK_BF4T_CD90: BioMAP Diversity Plus: BF4T Assay for CD90 Biomarker Activity (AID 2284262). As to conditions: primary human bronchial epithelial cells with fibroblasts. In a few lines: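 Co-culture of human bronchial epithelial cells and dermal fibroblasts, 24 h compound exposure. Cell-surface CD90 measured by ELISA relative to DMSO; parallel SRB total-protein staining for cytotoxicity.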

Read-out in a further assay: KRT18 (gene 3875)
As to the kind of experiment: BSK_BF4T_Keratin818: BioMAP Diversity Plus: BF4T Assay for Keratin 818 Biomarker Activity (AID 2284266). As to conditions: primary human bronchial epithelial cells with fibroblasts. In a few lines:
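Co-culture of human bronchial epithelial cells and dermal fibroblasts, chemical exposure 24 h. Keratin 8/18 measured by ELISA; positive-direction fit vs DMSO. SRB total protein run in parallel cultures for cytotoxicity.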

As to `COP(N)(=S)OC`, the outcome was “inactive” in assay [1]; “inactive” in assay [2]; “inactive” in assay [3]; “inactive” in [4]; “inactive” in assay [5]; “inactive” with Decorin, DCN (gene 1634). In addition, the outcome in [6] and in [7] was inactive.
As for `O=S(=O)(F)C(F)(F)C(F)(F)C(F)(F)C(F)(F)C(F)(F)C(F)(F)C(F)(F)C(F)(F)F`, the outcome in assay [1], in assay [2], in [3], in assay [8], in assay [9] and in assay [10] was inactive. The outcome in assay [11] is “inactive”; in assay [12], “inactive”; in assay [13], “inactive”; in assay [14], “inactive”; in assay [4] it was “inactive”; in the assay with CD69, CD69 (gene 969), “inactive”. The outcome in assay [15] was “inactive”; in assay [16], “inactive”; in [5], “inactive”; with CD90, THY1 (gene 7070) it was “inactive”; with Decorin, DCN (gene 1634), “inactive”; with KRT18 (gene 3875), “inactive”. For the same compound, the outcome in [6] and in assay [7] was inactive.
In the case of `O=C(O)C(F)(F)C(F)(F)C(=O)O`, the result in assay [1], in [2], in assay [3], in [8], in assay [9] and in assay [10] was inactive. Moreover, the outcome in assay [11] is “inactive”; in [12] it was “inactive”; in [13], “inactive”; in [14], “inactive”; in assay [4], “inactive”; with CD69, CD69 (gene 969) it was “inactive”. In addition, the outcome was “inactive” in [15]; “inactive” in assay [16]; “inactive” in [5]; “inactive” with CD90, THY1 (gene 7070); “inactive” with Decorin, DCN (gene 1634); “inactive” with KRT18 (gene 3875). In addition, the outcome in assay [6] and in assay [7] was inactive.
With `NC(=O)C(F)(F)C(F)(F)F`, the outcome in [1], in assay [2], in assay [3], in [8], in assay [9] and in assay [10] was inactive. Further, the outcome in [11] is “inactive”; in assay [12], “inactive”; in assay [13] it was “inactive”; in assay [14], “inactive”; in [4], “inactive”; with CD69, CD69 (gene 969) it was “inactive”. The outcome in [15] was “inactive”; in assay [16], “inactive”; in assay [5], “inactive”; with CD90, THY1 (gene 7070) it was “inactive”; in the assay with Decorin, DCN (gene 1634), “inactive”; in the assay with KRT18 (gene 3875) it was “inactive”. The outcome in [6] and in assay [7] was inactive.
Regarding `c1ccc2c(c1)sc1ccccc12`, the outcome in assay [1] is “inactive”; in assay [2] it was “inactive”; in [3] it was “inactive”; in assay [4] it was “inactive”; in assay [5] it was “inactive”; with Decorin, DCN (gene 1634), “inactive”. Moreover, the result in assay [6] and in assay [7] was inactive.
What is called AC50 is the concentration giving half of the maximal activity seen. On to `ClC(Cl)=C(c1ccc(Cl)cc1)c1ccccc1Cl`, for which the AC50 in assay [1] was 31.4 µM (active); in [2], 9.45 µM (active); in assay [3], 9.38 µM (active); in assay [4], 9.39 µM (active); in assay [5] it was 9.75 µM (active); with Decorin, DCN (gene 1634) it was 9.47 µM (active). Besides, the AC50 in assay [6] was 6.71 µM (active); in [7], 9.59 µM (active).
`CC(O)C(F)(F)C(F)(F)F` (centres undefined): the result in [1], in assay [2], in assay [3], in assay [8], in assay [9] and in assay [10] was inactive. Besides, the outcome in [11] is “inactive”; in assay [12] it was “inactive”; in assay [13], “inactive”; in assay [14] it was “inactive”; in assay [4] it was “inactive”; with CD69, CD69 (gene 969) it was “inactive”. Moreover, the outcome was “inactive” in assay [15]; “inactive” in assay [16]; “inactive” in assay [5]; “inactive” in the assay with CD90, THY1 (gene 7070); “inactive” in the assay with Decorin, DCN (gene 1634); “inactive” with KRT18 (gene 3875). For the same compound, the outcome in [6] and in assay [7] was inactive.
